In PubChem BioAssay AID485314 (National Center for Advancing Translational Sciences (NCATS), 2010):
About 4,500 (1.3%) of roughly 340,000 compounds were called active. Inconclusive results (about 5%) are left out. The entries come from a sample that favours actives as a whole. Unmarked numbers belong to inactive results. The call rests on the fitted dose curve; in most records, active means well fitted inhibition curve with a large enough effect; inconclusive means small, poorly fitted or top-dose-only effect, or another doubt; inactive means no such curve, though single readings can be large or run the other way.

target: DNA polymerase beta (Homo sapiens) (UniProt P06746); experiment: qHTS Assay for Inhibitors of DNA Polymerase Beta; settings: Pol beta primer extension/strand displacement, fluorescence kinetic; series mostly up to 114 µM; activity change, negative = inhibition: at the top concentration
Summary of the method: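 Preincubation: enzyme (10 nM) with compound, 15 min, RT. Reaction: substrate added to 50 nM final. Reads: 0 and 10 min. Analysis: normalized, Hill fit.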
On the % scale 0 is the no-effect control and ±100 the full control effect; potency means the concentration at half of the fitted maximal effect.

Compound | activity change, negative = inhibition [%] | Potency
O=C(COc1ccccc1Cl)Nc1ccc2nc(SCC(=O)N3CCCC3)sc2c1 | 2.65 | 
COCCCNC(=S)N1CCCC(c2nc3cc(C)c(C)cc3[nH]2)C1 (stereo not given) |  | 39.8 µM (active)
COc1ccc(CCNc2nc3c(-c4cccc(F)c4)nnn3c3ccccc23)cc1OC | 40.6 | 
O=C(N/N=C/c1ccccn1)c1cccc(NC(=O)c2ccc(Cl)cc2)c1 | 32.1 | 
CCn1cc(C(=O)NCc2ccccc2)c(=O)c2cc(S(=O)(=O)N3CCCCC3)ccc21 | 8.9 | 
Cc1ccc(/C=C/C(=O)Nc2ccc([N+](=O)[O-])c(NC(=O)/C=C/c3ccc(C)o3)c2)o1 |  | 11.2 µM (active)
Cc1cccc(NC(=O)C2CC(=O)OC23CCCC3)c1 (stereo not given) |  | 28.2 µM (active)
COc1ccc(S(=O)(=O)NCC(c2ccc(N(C)C)cc2)N2CCc3ccccc32)cc1OC (stereo not given) | 0.31 | 
COc1ccc(Cc2nnc(NC(=O)Cc3cccs3)s2)cc1 |  | 2 µM (active)
Clc1cccc(-n2ncc3c(NCCc4ccccc4)ncnc32)c1 | -25.3 | 
COc1ccc(NC(=O)Cn2nnc(C(=O)NCCc3ccc(OC)c(OC)c3)c2N)cc1 | 0.0268 | 
CC(C)Cn1c(=O)c2ccccc2n2c(-c3cccc(Cl)c3)nnc12 | 23 | 
CCC(c1nnnn1C1CCCC1)N1CCN(C(=O)c2ccco2)CC1 (stereo not given) |  | 44.7 µM (active)
Cc1ccccc1-c1nnc(SCC(=O)NCc2ccc3c(c2)OCO3)n1C | 25 | 
CCc1ccc(NC(=O)COC(=O)c2cccs2)cc1 | 0.301 | 
CCC1C/C(=C/c2cccs2)C(=O)/C(=C/c2cccs2)C1 (stereo not given) | -21.1 | 
CCn1cc(C(=O)NCc2ccc(C)cc2)c(=O)c2cc(S(=O)(=O)N3CCc4ccccc4C3)ccc21 | 27.3 | 
Cc1cccc(C2=N/C(=C/c3cccs3)C(=O)O2)c1 | -0.905 | 
Cc1cccc(NC(=O)c2ccc(F)c(S(=O)(=O)N(C)C3CCCCC3)c2)c1 | 1.39 | 
O=C(Nc1ccc(S(=O)(=O)N2CCCCC2)cc1)c1cnccn1 | -16.3 | 
COc1ccc(-n2c(SCC(=O)Nc3ccc(Cl)c(C)c3)nc3n[nH]c(C)c3c2=N)cc1 | -7.34 | 
CCOc1ccc(NC(=O)c2cc(S(=O)(=O)N3CCCC3)c[nH]2)cc1 | 2.74 | 
Cc1nn(Cc2ccccc2)c(C)c1C(=O)NCCN1C(=O)S/C(=C\c2ccc(F)cc2)C1=O | 5.67 | 
O=C(NCCc1ccccc1)c1ccc2c(c1)N(Cc1ccc(F)cc1)C(=O)c1ccccc1S2(=O)=O | 8.98 | 
CC(=O)Nc1ccc(S(=O)(=O)N2CCN(c3ccccc3)CC2)cc1 | 10.6 | 

Compound | activity change, negative = inhibition [%] | Potency
CCC(=O)N1CCc2cc(S(=O)(=O)NC(C(=O)Nc3ccc(C(C)=O)cc3)C(C)C)ccc21 (stereo not given) | 41.1 | 
COc1ccc([N+](=O)[O-])cc1NC(=O)COC(=O)/C=C/c1ccco1 | -3.55 | 
CS(=O)(=O)c1ccc2c(c1)SC1=NC(=O)/C(=C/c3ccco3)C(=N)N12 |  | 31.6 µM (active)
CCN(CC)c1ccc(NS(=O)(=O)c2cc(-c3cc(C)no3)ccc2C)c(C)c1 | 7.48 | 
CC(C)c1ccc(Cn2c(COc3ccccc3)nc3ccccc32)cc1 | 19.8 | 
CC(C)c1cc(C(=O)N/N=C/C(Br)=C/c2ccccc2)n[nH]1 | -7.2 | 
O=C(CC1N=C2c3ccccc3N=C(SCc3ccc(F)cc3)N2C1=O)NCc1cccs1 (stereo not given) | 2.97 | 
COc1cc2c(C(=O)O)c(C)n(C)c2c2ccccc12 | 27.9 | 
Cc1ccc(C(=O)NNC(=O)c2cc3cc4ccccc4nc3s2)cc1 |  | 50.1 µM (active)
CCc1ccc(NC(=O)C2CCCN2S(=O)(=O)c2ccc3nc(-c4ccccc4)[nH]c3c2)cc1 (stereo not given) |  | 12.6 µM (active)
Cc1cc([N+](=O)[O-])ccc1NC(=O)c1ccc(NC(=O)C(C)C)cc1 | 18.3 | 
COc1cc(/C=C2/C(=O)NN(c3ccc(F)cc3)C2=O)cc([N+](=O)[O-])c1O | -29.4 | 
COc1ccc(S(=O)(=O)n2nc(C)c(S(=O)(=O)N3CCCCCC3)c2C)cc1 | -16.8 | 
COc1cc(OC)c(C2C=C(C(=O)O)Nc3ncnn32)cc1OC (stereo not given) | 31.7 | 
Cc1ccc(NC(=O)c2ccc(CN3CC(=O)N4CCCCC4C3=O)cc2)c(Cl)c1 (stereo not given) | 2.76 | 
CC(=O)Nc1ccc(Nc2c3ccccc3nc3ccccc23)cc1 |  | 17.8 µM (active)
CN1c2ccc(Cl)cc2-c2nc(SCC(=O)Nc3cc(F)ccc3F)ncc2S1(=O)=O | 18 | 
CC(C)CNC(=O)COC(=O)/C=C/c1ccco1 |  | 28.2 µM (active)
Fc1ccc(C(Nc2ccc(Cl)c(C(F)(F)F)c2)c2nnc(-c3ccccc3)o2)cc1 (stereo not given) | 19.5 | 
CCSc1ncnc2c(C#N)c3n(c12)CCCCC3 | -0.0615 | 
COc1ccc2[nH]c(C(=O)Nc3ccccc3Cl)cc2c1 | 21.2 | 
CC(C)c1ccc(NC(=O)Cn2ncc3ccccc32)cc1 | 31.7 | 
CC(C)c1ccc(C(=O)OC2CCOC2=O)cc1 (stereo not given) |  | 20 µM (active)
Cc1c(NC(=O)C(C)(C)C)cccc1-c1nc2ccccc2s1 | -25.5 | 
CCn1c2ccccc2c2cc(CN3CCN(Cc4cccc(Cl)c4)CC3)ccc21 | 2.61 | 

Compound | activity change, negative = inhibition [%] | Potency
O=C(Cn1cc(SCc2ccccc2)c2ccccc21)N1CCCCC1 | 2.46 | 
CCOC(=O)c1c(C)oc2nc(C)nc(Nc3ccc(CC)cc3)c12 | -0.741 | 
Cc1ccc(OCCCC(=O)Nc2ccc(S(=O)(=O)Nc3cc(C)nc(C)n3)cc2)cc1 | 16.7 | 
Clc1ccccc1CSc1nncn2c1cc1occc12 | 3.29 | 
O=C(Cc1ccc(Cl)cc1)NC1CCS(=O)(=O)C1 (stereo not given) | -17.6 | 
CC(C)c1ccc(NC(=O)c2ccc3c(O)c(S(=O)(=O)c4ccccc4)c(=O)[nH]c3c2)cc1 | 2.35 | 
O=C(N/N=C/c1ccc(O)c(O)c1)C1c2ccccc2Oc2ccccc21 |  | 7.08 µM (active)
Cc1cccc(C(=O)c2cccc(C)c2)c1 | 10.4 | 
COc1ccc(CCC(=O)NCCc2csc(-c3ccc(Cl)cc3)n2)cc1 | -1.93 | 
COc1ccc(S(=O)(=O)NCC(c2ccc(N(C)C)cc2)N2CCCC2)cc1 (stereo not given) | 1.79 | 
Cc1cccc(N2CCN(C(=O)c3oc(=O)c4ccccc4c3-c3ccccc3)CC2)c1C | 7.16 | 
CCN(CCCNC(=O)c1cc2c(=O)n(CC)c3ccccc3c2s1)Cc1ccccc1 | 33.1 | 
COc1ccc(C(=O)/C=C/c2ccc(OC3CSC3)cc2)cc1 | -23.2 | 
O=C1c2cccc3cccc(c23)C(=O)N1CCCCCc1n[nH]c(=S)o1 | 0.636 | 
CC1CCC2(CC1)N=C(c1ccccc1)C(=O)N2CC(=O)Nc1ccc(F)c(Cl)c1 (stereo not given) | 8.62 | 
CCc1ccccc1N1CC(c2nc3ccccc3n2CCCCOc2ccccc2)CC1=O (stereo not given) | 12 | 
Cc1ccc(CN2CCC(CNC(=O)c3cnn(-c4ccccc4Cl)c3C3CCN(C(=O)OC(C)(C)C)CC3)CC2)cc1 | 3.23 | 
NS(=O)(=O)c1ccc(NC(=S)Nc2ccc(Br)c(Cl)c2)cc1 | -1.82 | 
COc1cccc(/C=N/Nc2ccc(Cl)nn2)c1 | -1.22 | 
CCCn1ccc2c(OCC(=O)NCc3ccc(F)cc3)cccc2c1=O | -9.24 | 
CCNC(=S)N1CCC(c2nc3cc(C)c(C)cc3[nH]2)CC1 | 37.3 | 
Cc1ccc(NC(=O)CCC(=O)c2ccc(Br)cc2)cc1 |  | 89.1 µM (active)
Cc1c(CCC(=O)O)c(=O)oc2cc(OCc3ccc(Br)cc3)ccc12 | 15.4 | 
O=C(CSCc1cnn(-c2ccccc2)c1-n1cccc1)NCc1ccc(Cl)cc1 | -18.2 | 
COc1ccc(NC(=O)c2cnc(NS(=O)(=O)c3ccccc3)nc2)cc1 | 5.86 | 

Compound | activity change, negative = inhibition [%] | Potency
COc1ccccc1NC(=O)C1=C(C)Nc2nc(SCC(=O)c3ccc(C)cc3)nn2C1c1ccccc1C (stereo not given) | -15.8 | 
C=CCOc1ccc(/C=C2\SC(=S)N(CCC(=O)O)C2=O)cc1 | 9.93 | 
COc1cc(NC(=O)CSc2nc3nc(C)c(Cc4ccc(C)cc4)c(C)n3n2)cc(OC)c1OC | -28.1 | 
COc1cc(/C=C2/SC(=S)N(Cc3ccccc3)C2=O)cc(OC)c1O |  | 14.1 µM (active)
COc1ccc(NC(=O)c2sc3nc[nH]c(=O)c3c2C)cc1 | 2.14 | 
Cc1c(Cl)cnc(NC(=O)COC(=O)c2ccc(S(=O)(=O)NCc3ccco3)cc2)c1Cl |  | 31.6 µM (active)
O=C(CSc1ccc(-c2ccco2)nn1)Nc1cccc(F)c1 | -29.3 | 
CCOC(=O)c1c(NC(=O)Cc2coc3ccc(CC)cc23)sc2c1CCC2 | 18.5 | 
O=C(N/N=C/c1ccccn1)c1ccc(S(=O)(=O)N2CCCCCC2)cc1 |  | 20 µM (active)
COc1ccc(Cl)cc1-n1c(CCC(=O)O)ccc1-c1ccc(C)cc1 | -1.45 | 
CC(=O)c1ccc(NC(=O)CSc2nc(-c3ccccc3F)nc3c2c(=O)n(C)c(=O)n3C)cc1 | 15.7 | 
N#Cc1c(-c2ccc(F)cc2)nc(-c2ccccc2)[nH]c1=O | 1.71 | 
O=C(CN1CCN(S(=O)(=O)/C=C/c2ccccc2)CC1)NC(=O)NCc1ccco1 |  | 25.1 µM (active)
CCc1ccc(NC(=O)N2CCN(C(=O)c3nsc4ccccc34)CC2)cc1 | 40.9 | 
CC(=O)c1ccc(N2CCN(C3C(=O)c4ccccc4N3C(C)=O)CC2)cc1 (stereo not given) | 50.8 | 
O=C(COc1ccc(-n2cnnn2)cc1)Nc1ccccc1Cl |  | 28.2 µM (active)
CC(C)c1ccc2oc(-c3cc(NC(=O)c4cccs4)ccc3Cl)nc2c1 | 1.78 | 
COc1cccc(Cn2c(SCc3ccc(C(=O)N4CCC(C)CC4)cc3)nc3ccncc32)c1 | 0.534 | 
Cn1ccc(=Nc2ccc(NC(=O)c3ccc(N=c4ccn(C)c5ccc([N+](=O)[O-])cc45)cc3)cc2)cc1 |  | 0.355 µM (active)
O=C(COC(=O)c1cc(S(=O)(=O)N2CCCCC2)ccc1Cl)NCc1ccco1 | 1.64 | 
CC1=Nc2cc(C(=O)NCc3ccc(C)cc3)ccc2Sc2ccc(Cl)cc21 | 8.49 | 
C#Cc1ccc([C@@H]2C=C(C(=O)O)O[C@H](OCCCCO)C2)cc1 |  | 28.2 µM (active)
COc1ccc(OC(C)C(=O)NCCc2nc3ccccc3[nH]2)cc1 (stereo not given) | 3.64 | 
Cc1nn(CC(=O)N/N=C/c2ccc(F)cc2)c(C)c1[N+](=O)[O-] | 30.3 | 
O=C(Nc1ccccc1)c1nnsc1S(=O)(=O)c1ccc(Cl)cc1 |  | 44.7 µM (active)
